Results: PubChem BioAssay AID1497 (Sanford-Burnham Center for Chemical Genomics, 2009)
Out of some 93,000 compounds screened, about 500 (0.54%) were called active. What follows is part of a selection rich in actives, with near analogues and random picks from the rest. Unmarked numbers belong to inactive results.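 The calls were made as follows: active = primary inhibition of 50% or more at 10 µM, then 40% or more on retest; inactive = the rest.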

Molecular target: Integrin beta-2 (Homo sapiens) + Integrin alpha-M (Homo sapiens) (UniProt P05107+P11215)
Experiment: antagonists of integrin CD11b/CD18-fibrinogen binding – K562 cells, luminescence, primary screen (AID 1497)
Details: K562 CD11b/CD18 adhesion to fibrinogen, ATPlite luminescence; at 10 µM; stronger effect = higher value; Mn2+ added to activate the integrin

Integrin beta-2 (Homo sapiens) + Integrin alpha-M (Homo sapiens), sequence (P05107 whole entry, looked up, other chains not shown): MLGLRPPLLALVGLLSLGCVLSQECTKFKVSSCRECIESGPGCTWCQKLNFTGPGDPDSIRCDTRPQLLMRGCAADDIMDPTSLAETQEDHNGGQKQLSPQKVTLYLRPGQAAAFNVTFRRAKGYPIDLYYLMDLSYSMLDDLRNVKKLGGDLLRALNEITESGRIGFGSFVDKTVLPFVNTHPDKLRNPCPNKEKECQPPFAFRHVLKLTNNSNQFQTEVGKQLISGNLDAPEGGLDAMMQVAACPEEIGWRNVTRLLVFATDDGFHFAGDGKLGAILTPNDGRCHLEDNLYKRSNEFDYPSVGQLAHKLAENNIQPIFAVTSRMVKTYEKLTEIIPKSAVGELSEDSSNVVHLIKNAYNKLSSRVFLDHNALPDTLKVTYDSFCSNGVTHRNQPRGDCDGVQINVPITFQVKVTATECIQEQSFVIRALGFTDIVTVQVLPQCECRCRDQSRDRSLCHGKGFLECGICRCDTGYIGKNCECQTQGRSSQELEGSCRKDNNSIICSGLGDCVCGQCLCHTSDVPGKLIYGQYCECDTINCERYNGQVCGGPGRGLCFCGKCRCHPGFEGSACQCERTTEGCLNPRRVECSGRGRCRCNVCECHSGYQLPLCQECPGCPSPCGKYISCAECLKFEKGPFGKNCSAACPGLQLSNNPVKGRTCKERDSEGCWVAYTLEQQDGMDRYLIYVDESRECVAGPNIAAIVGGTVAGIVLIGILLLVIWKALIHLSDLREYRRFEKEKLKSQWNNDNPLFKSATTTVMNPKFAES

Structure (SMILES)	inhibition
O=C(CSc1nc2ccccc2c(=O)n1CCCO)N1CCc2ccccc21	21.1%
Cc1ccc(S(=O)(=O)C(C#N)c2nc3ccccc3nc2N2CCCC2)cc1C (stereo unspecified)	63.1% (active)
CC(C)Nc1nnc(SCC(=O)/C=C2\N(C)c3ccccc3C2(C)C)s1	21.6%
Cc1ccc(C2CC(=O)NC(SCC(=O)OCc3ccccc3)=C2C#N)o1 (stereo unspecified)	29.9%
C/C(=N/NC(=O)C1COc2ccccc2O1)c1ccco1 (stereo unspecified)	4.4%
COc1ccccc1CN(C)C(=O)C1(c2ccc(Cl)cc2)CC1	11.8%
O=C(COC(=O)Cc1ccc(F)cc1)Nc1cc(S(=O)(=O)N2CCOCC2)ccc1N1CCCC1	-0.6%
CCOC(=O)c1cc2ccccc2nc1C	-6.1%
CCOc1ccc(/C=N/OCC(=O)NCc2cccs2)cc1	9%
Cc1ccc(C)c(NC(=S)NCC(c2cccnc2)N2CCOCC2)c1 (stereo unspecified)	-16.8%
Cc1cccc(NC(=O)Cn2c(=O)n(Cc3ccccc3)c(=O)c3c(C)c(C)sc32)c1	-17.5%
CCOC(=O)CSC1=C(C#N)C(c2sccc2C)CC(=O)N1 (stereo unspecified)	56.1% (active)
COc1ccc(-c2csc(NC(=O)CCCc3cccs3)n2)cc1	6.2%
Fc1ccc2[nH]c3c(N4CCN(Cc5ccc6c(c5)OCO6)CC4)ncnc3c2c1	103% (active)
Cc1ccc(S(=O)(=O)C2C(=O)NC3(C)CC2c2ccccc2O3)cc1 (stereo unspecified)	19.1%
CCCc1ccc(-c2c(C)sc(NC(=O)c3ccnn3C)c2C#N)cc1	62.4% (active)
CCOc1ccc(NC(=O)COc2ccc(C(=O)NC3CCCc4ccccc43)cc2OC)cc1 (stereo unspecified)	1.8%
Cc1ccc(S(=O)(=O)NCc2csc(C)n2)c(C)c1	-9%
COc1ccccc1OCCC(=O)OCC(=O)NCc1ccccc1	5%
COc1ccc(Cl)cc1NC(=O)CNc1ccccc1F	0.4%
CCOC(=O)CSC1=C(C#N)C(c2ccco2)C(C(=O)OCc2ccccc2)=C(C)N1 (stereo unspecified)	34.5%
CCOC(=O)c1csc(NC(=O)Nc2cccc(OC)c2)n1	-1.6%
COc1ccc(NS(=O)(=O)c2ccc(NC(=S)NC(=O)/C=C/c3ccc(C)cc3)cc2)nn1	-15%
Cc1ccc(NC(=S)NC(=O)/C=C/c2ccc(Cl)cc2)cc1	7.2%

Structure (SMILES)	inhibition
O=C(Nc1nnc(C2COc3ccccc3O2)o1)c1ccc(F)cc1 (stereo unspecified)	-27.3%
CCc1c(C)sc(NC(=O)/C=C/c2ccc3c(c2)OCO3)c1C(=O)OC	-6.4%
CCCOC(=O)c1c(NC(=O)c2cnn3c2NC(c2ccccc2)CC3C(F)(F)F)sc2c1CCCC2 (stereo unspecified)	-9.3%
O=[N+]([O-])c1ccc(N2CCN(S(=O)(=O)c3ccccc3)CC2)cc1N1CCc2ccccc2C1	-22.4%
Cc1c(Cl)cccc1NC(=O)CC1SC(=NCC2CCCO2)NC1=O (stereo unspecified)	12.8%
CCOc1ccc(NC(=O)c2ccccc2NS(C)(=O)=O)cc1	-19.4%
Cc1csc(=Nc2ccccc2)n1CCO	-4.3%
CCOC(=O)c1sc(NC(=O)CSc2ncccn2)c(C#N)c1C	-4.4%
CCc1nnc(NC(=O)C2CC(=O)N(c3ccc4c(c3)OCCO4)C2)s1 (stereo unspecified)	12.3%
COc1ccccc1N=Cc1c(O)c2ccccc2oc1=O	6%
Cc1ccc(S(=O)(=O)Nc2ccc3ncccc3c2)cc1	75.1% (active)
CCCn1c(SCC(=O)Nc2ccc(C)c(S(=O)(=O)N3CCOCC3)c2)n[nH]c1=O	-10.9%
CCCn1c(C)cc(/C=C(\C#N)C(=O)OCC(=O)Nc2cc(OC)c(OC)c(OC)c2)c1C	5.7%
O=C(Nc1ccccc1)c1ccccc1NC(=O)C(F)(F)F	77.1% (active)
Cc1ccc(-n2nc3cc(Cl)c(NC(=O)c4ccco4)cc3n2)cc1	3.9%
COc1ccc(C(=O)Nc2ccc(CN3CCOCC3)cc2)cc1	-3.3%
Cc1nc2c(-c3ccccc3)c(C)[nH]n2c(=O)c1Cl	-1.6%
Cc1ccc(NC(=O)c2sc3nc(N)c(C#N)cc3c2N)cc1	10.7%
O=C(CSc1ccc(C(F)(F)F)cc1[N+](=O)[O-])NCCOc1ccccc1	-6%
Cc1ccccc1C(CC(=O)c1cccs1)C(C#N)C#N (stereo unspecified)	-1.8%
CC(=O)N1CCN(C(=O)c2cccc(S(=O)(=O)Nc3ccc(C)cc3)c2)CC1	-4.1%
N#C/C=C\Oc1ccc(Cl)cc1N	51.7% (active)
Cc1nc(CNS(=O)(=O)c2cccnc2)cs1	-2.1%
O=C(Cn1cnc2ccccc21)N/N=C/c1ccco1	10.1%

Structure (SMILES)	inhibition
Cc1ccccc1NC(=O)CSC1=NCCN1	-19.9%
O=C(COC(=O)c1ccc(Cl)nc1)NCc1ccc2c(c1)OCO2	4.3%
O=C(Cc1ccc(-c2ccccc2)cc1)NC(c1ccccc1)c1ccccc1	-18.2%
CC(C)CNC(=O)COC(=O)c1ccccc1OCC(=O)Nc1ccc(Br)cc1	7.6%
OCC(CO)(CO)NCc1ccc(-c2ccccc2)cc1	3.8%
Cc1ccc(-n2ncc3c(N4CCN(c5ccc(F)cc5)CC4)ncnc32)c(C)c1	39.7%
Cc1ccc2[nH]cc(CCNC(=O)c3ccc([N+](=O)[O-])cc3)c2c1	-25.6%
Cc1nc2ccccc2cc1OCc1ccc(F)cc1	98.8% (active)
O=C(NCC1CCCO1)/C(=C/c1ccc(Cl)cc1)NC(=O)c1ccccc1 (stereo unspecified)	2.4%
C/C(=N\NC(=O)CCn1nc(C)cc1C)C(C)(C)C	1%
CCC(C(=O)OCC(=O)Nc1c(Cl)cc(Cl)cc1Cl)c1ccccc1 (stereo unspecified)	14.9%
CCc1ccc2oc(-c3ccc(N)cc3)nc2c1	62.3% (active)
COC(=O)c1ccc(NC(=O)CSc2nncc3ccc(OC)c(OC)c23)cc1	-5.7%
COc1ccc(C(CC(=O)Nc2ccc(C)cc2)NC(=O)C(F)(F)F)cc1 (stereo unspecified)	-24.1%
CCn1c(SCC(=O)Nc2ccc(C)cc2)nc2nc3c(cc2c1=O)CCCC3	2.8%
COc1ccc(/C=C2/C(=O)OCc3cc(OC)c(OC)cc32)c(OC)c1	0.8%
O=C(CC(O)(C(F)(F)F)C(F)(F)F)Nc1ccc(Cl)c(Cl)c1	89.5% (active)
Cc1sc2ncnc(Sc3nc4ccccc4s3)c2c1C	-5.9%
CCCCCCc1cc2cc(-c3nnc(-c4ccccc4)o3)c(=O)oc2cc1O	94% (active)
CCCn1c(N)c(C(=O)CSc2nnc(-c3cccnc3)n2-c2ccc(C)cc2C)c(=O)[nH]c1=O	-8.1%
Cc1cc(Br)ccc1SCC(=O)OCC(=O)NCc1ccc2c(c1)OCO2	10.7%
COc1ccc(C(=O)Nc2ccccc2C(=O)N/N=C/c2ccc(O)c(OC)c2)cc1	106%
Cc1ccc(-c2nn(-c3ccccc3)cc2C(=O)Nc2cccc(S(=O)(=O)N3CCOCC3)c2)cc1	-5.6%
CCOC(=O)c1cnc2ccc(F)cc2c1Nc1ccc2c(c1)OCCO2	2.6%

Structure (SMILES)	inhibition
CN(Cc1cccs1)C(=O)Cc1c[nH]c2ccccc12	-17.9%
Cc1nc(CNS(=O)(=O)c2ccc(Oc3ccccc3)cc2)cs1	91.7% (active)
Cc1nnc(NC(=O)Cn2c(=O)sc3ccccc32)s1	-2.7%
OC(COCC1COc2ccccc2O1)CN1CCN(c2ccc(F)cc2)CC1 (stereo unspecified)	-1.1%
CN1CCN(c2ccc(S(=O)(=O)Nc3ccccc3)cc2[N+](=O)[O-])CC1	31%
CSCC[C@H](NC(=O)OC(C)(C)C)C(=O)N/N=C/c1cc2ccc(C)cc2nc1Cl	23.4%
COC(=O)C(NC(=O)c1ccc(OC)cc1)(Nc1ncc(S(=O)(=O)c2ccc([N+](=O)[O-])cc2)s1)C(F)(F)F (stereo unspecified)	47.7%
Cc1c(Cl)cccc1NC(=O)Nc1ccc(C(=O)N2CCCC2)cc1	9.6%
Cc1cc(N2CCN(S(=O)(=O)c3ccc(C)c(C)c3)CC2)c2ccccc2n1	41.1%
CCN(/N=C/c1ccc(N(C)C)cc1)c1nc2ccccc2[nH]1	15%
CC(C)(C)n1nnnc1C(c1ccc(F)cc1)N1CCN(Cc2ccc3c(c2)OCO3)CC1 (stereo unspecified)	-11.6%
Cc1c(NS(=O)(=O)c2ccc(NC3CCCC3)c([N+](=O)[O-])c2)c(=O)n(-c2ccccc2)n1C	1%
Cc1ccc(NC(=S)N2CCN(c3ncccn3)CC2)cc1C	-4.4%
COC(=O)Cc1ccc(NC(=S)NCc2ccccc2)cc1	0.4%
CC(Sc1nc2cc(Cl)ccc2s1)C(=O)Nc1ccc2c(c1)OCO2 (stereo unspecified)	82.9%
CCCOc1cc(C)c(S(=O)(=O)n2nnc3ccccc32)cc1C	2.3%
COc1cc2c3c(c1)/C(=C1/SC(=S)NC1=O)C(=O)N3C(C)(C)C=C2C	92.6%
CCOC(=O)c1cc(NC(=O)c2cccnc2)cc(C(=O)OCC)c1	-52.6%
Cc1ccc(-c2nc(C)sc2CC(=O)OCC(=O)Nc2c(F)cccc2F)cc1	16.1%
Cc1nn(-c2ccccc2)c(Cl)c1/C=C/C(=O)c1ccc(O)cc1	25.9%
Cc1ccc(CSCC(N)C(=O)O)cc1 (stereo unspecified)	-2%
CN(C(=O)c1c(Cl)cnn1C)C12CC3CC(CC(C3)C1)C2	-23%
Cc1cc(SCC(=O)NCCN2C(=O)CSC2=O)nc2ccccc12	13%
COc1ccc(OC)c(/C=C/C(=O)OCC(=O)Nc2ccc3c(c2)OCCO3)c1	24.4%
